39 sequences from article PMC7862700, “An all-to-all approach to the identification of sequence-specific readers for epigenetic DNA modifications on cytosine” can be followed below.

Sequence of ETV1 (P50549 whole entry): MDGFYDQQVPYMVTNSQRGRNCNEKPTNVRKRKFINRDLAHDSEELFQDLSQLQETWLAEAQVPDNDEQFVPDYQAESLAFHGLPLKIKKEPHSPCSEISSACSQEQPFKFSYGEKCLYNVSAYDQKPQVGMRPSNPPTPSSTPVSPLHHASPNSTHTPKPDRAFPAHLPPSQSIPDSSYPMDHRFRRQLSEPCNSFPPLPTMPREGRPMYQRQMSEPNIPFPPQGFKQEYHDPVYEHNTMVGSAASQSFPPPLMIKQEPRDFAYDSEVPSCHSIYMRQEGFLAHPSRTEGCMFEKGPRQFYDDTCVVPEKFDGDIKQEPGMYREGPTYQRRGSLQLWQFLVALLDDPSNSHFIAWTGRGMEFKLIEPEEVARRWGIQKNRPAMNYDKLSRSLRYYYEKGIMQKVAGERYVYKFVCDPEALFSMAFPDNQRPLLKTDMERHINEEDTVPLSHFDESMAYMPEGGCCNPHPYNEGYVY

One assay addresses T1, ELF3 (Homo sapiens, UniProt P78545 1-371).
T1 sequence: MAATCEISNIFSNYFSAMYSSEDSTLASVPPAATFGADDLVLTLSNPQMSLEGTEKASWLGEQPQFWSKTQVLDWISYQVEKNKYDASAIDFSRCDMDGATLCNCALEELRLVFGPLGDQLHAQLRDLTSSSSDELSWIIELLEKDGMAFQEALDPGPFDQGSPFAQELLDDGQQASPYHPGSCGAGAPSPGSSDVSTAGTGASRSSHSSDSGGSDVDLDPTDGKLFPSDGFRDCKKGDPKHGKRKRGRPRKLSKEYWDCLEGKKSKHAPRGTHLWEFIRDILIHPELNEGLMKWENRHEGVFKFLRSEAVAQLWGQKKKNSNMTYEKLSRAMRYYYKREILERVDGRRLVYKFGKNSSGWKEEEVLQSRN
In words: DAPPL (digital affinity profiling via proximity ligation, sequencing); 10 mM Tris-HCl pH 7.5, 50 mM NaCl, 1 mM DTT, 4% glycerol, room temperature, 30 min; GST-TFs on glutathione beads, 16-mer random dsDNA library, 0.1% formaldehyde crosslink after washing; high values mean tight binding. To be noted: protein: recombinant; tags: N-terminal GST; dsDNA, one strand shown. The method in brief: (§1)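 Human transcription factors were made in yeast as GST fusions, captured on glutathione beads and barcoded with DNA. With a tag-only sample included, the pool was incubated with 200 nmole of a random double-stranded 16-mer DNA library in Tris/NaCl/DTT/glycerol buffer at room temperature for 30 min, then crosslinked with 0.1% formaldehyde after washing, ligated by proximity, amplified and sequenced. For binding signal, each hexamer's read frequency for a factor is divided by its frequency for the tag-only sample.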
As to TACCAT, the binding signal is 1.16 fold enrichment (6-mer frequency, TF over GST control).
Consider GTTCCT, for which the binding signal was 1.6 fold enrichment (6-mer frequency, TF over GST control).
The same measure, in the same setting: then CCGCCT, with 1.35 fold enrichment (6-mer frequency, TF over GST control); and AAATTG, with 1.33 fold enrichment (6-mer frequency, TF over GST control); and AAAAAG, with 1.28 fold enrichment (6-mer frequency, TF over GST control).
Same read-out and setting: then TATTTT, with 1.36 fold enrichment (6-mer frequency, TF over GST control); and CTTCGT, with 1.41 fold enrichment (6-mer frequency, TF over GST control); and GTTATT, with 1.22 fold enrichment (6-mer frequency, TF over GST control).
As for CCTGCT, the binding signal was 1.47 fold enrichment (6-mer frequency, TF over GST control).
As to CTAGCA, the binding signal was 1.21 fold enrichment (6-mer frequency, TF over GST control).
The same measure, in the same setting: to ATGACC belongs 1.63 fold enrichment (6-mer frequency, TF over GST control); to CTTCCG, 6.78 fold enrichment (6-mer frequency, TF over GST control).
On the same count and under the same terms, to AATGAC belongs 1.49 fold enrichment (6-mer frequency, TF over GST control).
On the same count and under the same terms, then ACCGAT, with 1.22 fold enrichment (6-mer frequency, TF over GST control).
As for ATACGA, the binding signal is 1.08 fold enrichment (6-mer frequency, TF over GST control).
Same read-out and setting: to TCTCGA belongs 1.35 fold enrichment (6-mer frequency, TF over GST control); to TGACCG, 1.66 fold enrichment (6-mer frequency, TF over GST control).
On the same count and under the same terms, then TCTGCA, with 1.36 fold enrichment (6-mer frequency, TF over GST control); and TACGAC, with 1.31 fold enrichment (6-mer frequency, TF over GST control); and TAAGTA, with 1.36 fold enrichment (6-mer frequency, TF over GST control).
GTTCTC: the binding signal was 1.3 fold enrichment (6-mer frequency, TF over GST control).
In the case of TTTTAA, the binding signal was 1.32 fold enrichment (6-mer frequency, TF over GST control).
Take ATGCTT: the binding signal is 1.35 fold enrichment (6-mer frequency, TF over GST control).
Take ATCCTG: the binding signal was 1.35 fold enrichment (6-mer frequency, TF over GST control).
On the same count and under the same terms, to ACACTT belongs 1.66 fold enrichment (6-mer frequency, TF over GST control).
The same measure, in the same setting: then ATTCTC, with 1.2 fold enrichment (6-mer frequency, TF over GST control); and TCTTTG, with 1.18 fold enrichment (6-mer frequency, TF over GST control).
Consider CAATTC, for which the binding signal is 1.34 fold enrichment (6-mer frequency, TF over GST control).
The same measure, in the same setting: to TAATTT belongs 1.49 fold enrichment (6-mer frequency, TF over GST control).
On the same count and under the same terms, then ACTGAT, with 1.21 fold enrichment (6-mer frequency, TF over GST control).
Same read-out and setting: then TTTTTG, with 1.44 fold enrichment (6-mer frequency, TF over GST control); and TTTTCG, with 1.11 fold enrichment (6-mer frequency, TF over GST control).
TCGACT: the binding signal is 1.49 fold enrichment (6-mer frequency, TF over GST control).
Consider TTATGT, for which the binding signal was 1.41 fold enrichment (6-mer frequency, TF over GST control).
As to TTATCT, the binding signal was 1.13 fold enrichment (6-mer frequency, TF over GST control).
For the sequence CCGTTC, the binding signal was 1.36 fold enrichment (6-mer frequency, TF over GST control).
On the same count and under the same terms, then AAACTA, with 1.09 fold enrichment (6-mer frequency, TF over GST control); and TACATG, with 1.28 fold enrichment (6-mer frequency, TF over GST control).
For GTTGCT, the binding signal is 1.16 fold enrichment (6-mer frequency, TF over GST control).

The target in another assay is CRX (Homo sapiens, UniProt O43186 1-299). The assay is described as above. To be noted: protein: recombinant; tags: N-terminal GST; dsDNA, one strand shown. An outline of the steps: as §1
Sequence of CRX (O43186 whole entry): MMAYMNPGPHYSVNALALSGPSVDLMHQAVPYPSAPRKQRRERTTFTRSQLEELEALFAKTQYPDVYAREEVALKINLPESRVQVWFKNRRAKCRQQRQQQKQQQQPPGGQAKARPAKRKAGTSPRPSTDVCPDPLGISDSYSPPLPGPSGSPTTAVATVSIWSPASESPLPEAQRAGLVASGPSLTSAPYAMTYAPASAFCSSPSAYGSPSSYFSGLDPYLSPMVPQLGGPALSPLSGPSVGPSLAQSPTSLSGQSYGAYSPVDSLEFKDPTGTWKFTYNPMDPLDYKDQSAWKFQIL
With TACCAT, the binding signal is 1.23 fold enrichment (6-mer frequency, TF over GST control).
Same read-out and setting: then GTTCCT, with 1.07 fold enrichment (6-mer frequency, TF over GST control); and CCGCCT, with 1.25 fold enrichment (6-mer frequency, TF over GST control); and AAATTG, with 1.05 fold enrichment (6-mer frequency, TF over GST control).
The same measure, in the same setting: then AAAAAG, with 1.2 fold enrichment (6-mer frequency, TF over GST control); and TATTTT, with 1.77 fold enrichment (6-mer frequency, TF over GST control); and CTTCGT, with 1.22 fold enrichment (6-mer frequency, TF over GST control).
Take GTTATT: the binding signal is 1.32 fold enrichment (6-mer frequency, TF over GST control).
For the sequence CCTGCT, the binding signal was 1.38 fold enrichment (6-mer frequency, TF over GST control).
With CTAGCA, the binding signal is 1.34 fold enrichment (6-mer frequency, TF over GST control).
On to ATGACC, for which the binding signal is 1.31 fold enrichment (6-mer frequency, TF over GST control).
The same measure, in the same setting: to CTTCCG belongs 1.27 fold enrichment (6-mer frequency, TF over GST control).
Same read-out and setting: then AATGAC, with 1.16 fold enrichment (6-mer frequency, TF over GST control); and ACCGAT, with 1.24 fold enrichment (6-mer frequency, TF over GST control).
In the case of ATACGA, the binding signal is 1.17 fold enrichment (6-mer frequency, TF over GST control).
TCTCGA: the binding signal was 2.28 fold enrichment (6-mer frequency, TF over GST control).
As to TGACCG, the binding signal was 1.1 fold enrichment (6-mer frequency, TF over GST control).
For the sequence TCTGCA, the binding signal was 1.25 fold enrichment (6-mer frequency, TF over GST control).
As for TACGAC, the binding signal was 1.25 fold enrichment (6-mer frequency, TF over GST control).
For the sequence TAAGTA, the binding signal was 2.63 fold enrichment (6-mer frequency, TF over GST control).
Same read-out and setting: then GTTCTC, with 1.28 fold enrichment (6-mer frequency, TF over GST control); and TTTTAA, with 2.18 fold enrichment (6-mer frequency, TF over GST control); and ATGCTT, with 1.24 fold enrichment (6-mer frequency, TF over GST control).
As for ATCCTG, the binding signal was 1.55 fold enrichment (6-mer frequency, TF over GST control).
On to ACACTT, for which the binding signal was 1.16 fold enrichment (6-mer frequency, TF over GST control).
For the sequence ATTCTC, the binding signal is 1.69 fold enrichment (6-mer frequency, TF over GST control).
On the same count and under the same terms, then TCTTTG, with 1.27 fold enrichment (6-mer frequency, TF over GST control).
On the same count and under the same terms, to CAATTC belongs 1.07 fold enrichment (6-mer frequency, TF over GST control); to TAATTT, 2.03 fold enrichment (6-mer frequency, TF over GST control); to ACTGAT, 1.38 fold enrichment (6-mer frequency, TF over GST control).
With TTTTTG, the binding signal was 1.31 fold enrichment (6-mer frequency, TF over GST control).
The same measure, in the same setting: then TTTTCG, with 1.28 fold enrichment (6-mer frequency, TF over GST control); and TCGACT, with 1.36 fold enrichment (6-mer frequency, TF over GST control); and TTATGT, with 2.24 fold enrichment (6-mer frequency, TF over GST control).
In the case of TTATCT, the binding signal is 3.25 fold enrichment (6-mer frequency, TF over GST control).
Still for that read-out and setting: to CCGTTC belongs 1.11 fold enrichment (6-mer frequency, TF over GST control).
On the same count and under the same terms, then AAACTA, with 1.35 fold enrichment (6-mer frequency, TF over GST control); and TACATG, with 1.09 fold enrichment (6-mer frequency, TF over GST control).
Still for that read-out and setting: to GTTGCT belongs 1.06 fold enrichment (6-mer frequency, TF over GST control).

The next assay has as its target ETV1 (Homo sapiens, UniProt P50549 1-477). The description is as above. The conditions noted are these: protein: recombinant; tags: N-terminal GST; dsDNA, one strand shown. An outline of the steps:
as §1
For the sequence TACCAT, the binding signal was 1.2 fold enrichment (6-mer frequency, TF over GST control).
Still for that read-out and setting: then GTTCCT, with 1.79 fold enrichment (6-mer frequency, TF over GST control).
Regarding CCGCCT, the binding signal is 1.47 fold enrichment (6-mer frequency, TF over GST control).
Same read-out and setting: then AAATTG, with 1.21 fold enrichment (6-mer frequency, TF over GST control); and AAAAAG, with 1.26 fold enrichment (6-mer frequency, TF over GST control); and TATTTT, with 1.48 fold enrichment (6-mer frequency, TF over GST control).
On the same count and under the same terms, then CTTCGT, with 1.32 fold enrichment (6-mer frequency, TF over GST control); and GTTATT, with 1.12 fold enrichment (6-mer frequency, TF over GST control).
The same measure, in the same setting: then CCTGCT, with 1.68 fold enrichment (6-mer frequency, TF over GST control); and CTAGCA, with 1.24 fold enrichment (6-mer frequency, TF over GST control); and ATGACC, with 1.62 fold enrichment (6-mer frequency, TF over GST control).
For CTTCCG, the binding signal was 7.97 fold enrichment (6-mer frequency, TF over GST control).
On the same count and under the same terms, to AATGAC belongs 1.4 fold enrichment (6-mer frequency, TF over GST control); to ACCGAT, 1.12 fold enrichment (6-mer frequency, TF over GST control).
For the sequence ATACGA, the binding signal was 1.19 fold enrichment (6-mer frequency, TF over GST control).
On the same count and under the same terms, then TCTCGA, with 1.47 fold enrichment (6-mer frequency, TF over GST control); and TGACCG, with 1.56 fold enrichment (6-mer frequency, TF over GST control).
For TCTGCA, the binding signal was 1.26 fold enrichment (6-mer frequency, TF over GST control).
Still for that read-out and setting: to TACGAC belongs 1.37 fold enrichment (6-mer frequency, TF over GST control); to TAAGTA, 1.29 fold enrichment (6-mer frequency, TF over GST control); to GTTCTC, 1.34 fold enrichment (6-mer frequency, TF over GST control).
Turning to TTTTAA, the binding signal was 1.26 fold enrichment (6-mer frequency, TF over GST control).
ATGCTT: the binding signal was 1.3 fold enrichment (6-mer frequency, TF over GST control).
Still for that read-out and setting: to ATCCTG belongs 1.43 fold enrichment (6-mer frequency, TF over GST control).
Same read-out and setting: to ACACTT belongs 1.77 fold enrichment (6-mer frequency, TF over GST control); to ATTCTC, 1.23 fold enrichment (6-mer frequency, TF over GST control); to TCTTTG, 1.1 fold enrichment (6-mer frequency, TF over GST control).
On the same count and under the same terms, then CAATTC, with 1.21 fold enrichment (6-mer frequency, TF over GST control); and TAATTT, with 1.35 fold enrichment (6-mer frequency, TF over GST control); and ACTGAT, with 1.32 fold enrichment (6-mer frequency, TF over GST control).
Turning to TTTTTG, the binding signal is 1.48 fold enrichment (6-mer frequency, TF over GST control).
For the sequence TTTTCG, the binding signal was 1.2 fold enrichment (6-mer frequency, TF over GST control).
Same read-out and setting: to TCGACT belongs 1.38 fold enrichment (6-mer frequency, TF over GST control); to TTATGT, 1.29 fold enrichment (6-mer frequency, TF over GST control).
For TTATCT, the binding signal is 1.29 fold enrichment (6-mer frequency, TF over GST control).
The same measure, in the same setting: to CCGTTC belongs 1.27 fold enrichment (6-mer frequency, TF over GST control); to AAACTA, 1.36 fold enrichment (6-mer frequency, TF over GST control).
Take TACATG: the binding signal was 1.21 fold enrichment (6-mer frequency, TF over GST control).
The same measure, in the same setting: then GTTGCT, with 1.38 fold enrichment (6-mer frequency, TF over GST control).
